Screening results deposited in PubChem by The Scripps Research Institute Molecular Screening Center.
Only some compounds are listed: those with a hit (about 3.2% of all), similar ones and a draw of the others.
sPLA2-III inh – Blocks human group III sPLA2 activity; Q9NZ20; QFRET BODIPY PC-A2 liposome hydrolysis, fluorescence; inhibition, % at 12.2 µM; 0.56% of 370,000 active;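 active = inhibition above mean plus 3 SD of compounds lying within the high and low control bounds, cut at about 19% in these data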;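 also: 0% = median of test compound wells and 100% = no enzyme DMSO wells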
Target sequence (Q9NZ20 whole entry, looked up): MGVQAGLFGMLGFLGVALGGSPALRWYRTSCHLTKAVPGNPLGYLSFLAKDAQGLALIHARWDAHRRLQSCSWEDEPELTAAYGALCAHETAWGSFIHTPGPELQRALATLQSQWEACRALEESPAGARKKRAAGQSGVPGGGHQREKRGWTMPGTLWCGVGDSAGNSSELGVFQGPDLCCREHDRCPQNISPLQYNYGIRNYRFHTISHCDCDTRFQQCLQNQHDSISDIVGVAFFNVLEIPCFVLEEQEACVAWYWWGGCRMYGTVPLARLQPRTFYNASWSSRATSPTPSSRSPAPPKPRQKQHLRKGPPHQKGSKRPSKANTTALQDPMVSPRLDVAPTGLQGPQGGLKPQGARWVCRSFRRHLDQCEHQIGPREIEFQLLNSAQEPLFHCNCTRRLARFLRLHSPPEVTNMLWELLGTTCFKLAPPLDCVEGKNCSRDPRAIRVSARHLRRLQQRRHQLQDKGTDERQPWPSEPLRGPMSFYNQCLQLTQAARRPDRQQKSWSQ
MsrA inh – inhibits bovine methionine sulfoxide reductase A | AID 651718 | purified bovine MsrA, absorbance read-out | inhibition, % at 15.5 µM | 0.75% of 360,000 active; in the data active = inhibition above about 4.5%;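 also: 0% = vehicle wells with enzyme and 100% = reference inhibitor wells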
rCAG RNA binder – molecules binding r(CAG) RNA repeats | r(CAG) RNA repeat, TO-PRO-1 dye displacement fluorescence | inhibition, % at 3 µM | 1.3% of 370,000 active | AID 651821;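 active = inhibition above the plate cutoff, the mean of all test compounds on that plate plus 3 SD, cut at about 35% in these data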;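 also: 0% = DMSO alone and 100% = 100 µM mitoxantrone as full dye displacement; higher means more dye released from RNA so lower well fluorescence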
PG9 Ab binder – PG9 antibody binding by small molecule; 0.43% of 360,000 active; inhibition, % at 6.7 µM; TR-FRET gp120-PG9 antibody binding; in the data active = inhibition above about 8.5%
bovine MsrA act – activates bovine MsrA enzyme; activation, % at 10.6 µM; 0.3% of 360,000 active; purified bovine MsrA, absorbance read-out; AID 602163; in the data active = activation above about 7.5%;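 also: 0% = vehicle and 100% = reference activator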
rCAG bind conf – r(CAG) RNA repeat binding, confirmation; shares compounds with rCAG RNA binder; TO-PRO-1 dye displacement fluorescence; inhibition, % at 3 µM; 70% of 4,300 active; AID 652065;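 active = inhibition above a per-plate cutoff, the mean inhibition of sample wells plus 3 SD, cut at about 35% in these data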;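 also: loss of TO-PRO-1 fluorescence as compound displaces dye from 1x1 AA loop RNA; 0% = DMSO only wells and 100% = 100 µM mitoxantrone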
DNA CAG counter – counter-screen for rCAG RNA binders: DNA CAG dye complex inhibitors; 94% of 4,300 active; AID 652068; inhibition, % at 3 µM; shares compounds with rCAG RNA binder; d(CAG) DNA oligo TO-PRO-1 dye displacement, fluorescence;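 active = inhibition above its plate's cutoff, the mean test-well inhibition plus 3 SD, cut at about 4.8% in these data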;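 also: 0% = DNA dye mix with DMSO and 100% = 100 µM mitoxantrone; hits displace the dye from DNA and so lower well fluorescence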
DNA CAG DR – disrupts DNA CAG TO-PRO-1 complex in dose response; shares compounds with rCAG RNA binder; DNA CAG/GTC duplex TO-PRO-1 dye displacement fluorescence; IC50, µM; 20% of 250 active; in the data active = IC50 below about 10 µM
sPLA2 confirm – human GIII-sPLA2 inhibition, confirmation; 34% of 2,000 active; inhibition, % at 12.2 µM; shares compounds with sPLA2-III inh; recombinant hGIII-sPLA2, BODIPY PC-A2 QFRET fluorescence;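 active = mean inhibition across triplicates above the hit cutoff set in the earlier primary screen, cut at about 19% in these data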;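 also: 0% = enzyme with DMSO and 100% = DMSO wells lacking enzyme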
535nm interf – optically interferes with 535nm fluorescence in sPLA2 counter-screen; shares compounds with sPLA2-III inh; BODIPY FL product fluorescence interference, QFRET; inhibition, % at 12.2 µM; 8.5% of 2,000 active; AID 743282;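 active = average inhibition above the solvent-only control mean plus 3 SD, cut at about 6% in these data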;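 also: 0% = DMSO with substrate plus product and 100% = DMSO with substrate alone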
* = called active by the depositor; x = not tested or not shown.

SMILES	sPLA2-III inh	MsrA inh	rCAG RNA binder	PG9 Ab binder	bovine MsrA act	rCAG bind conf	DNA CAG counter	sPLA2 confirm	535nm interf	others
CCOC(=O)N1CCN(C(=O)C[C@H]2C[C@@]3(C(=O)OC)C(=C[C@H](C(C)(C)C)O[C@@H]3C)N(Cc3ccco3)C2=O)CC1	-3	x	-1	x	x	x	x	x	x
Cc1ccc2[nH]c(=O)c3cc(C(=O)NCCC(C)C)sc3c2c1	0	0	4	-1	-1	x	x	x	x
Cc1cccc2sc(NNC(=O)c3cc(-c4cccs4)nc4ccccc34)nc12	50*	1	38*	2	-3	36*	16*	49*	8.8*
O=c1c(O)c(-c2cc(O)c(O)c(O)c2)oc2cc(O)cc(O)c12	8	4	47*	-6	-6	56*	19*	x	x	DNA CAG DR=>30
O=C1S/C(=C\C=C\c2ccco2)C(=O)N1c1ccccc1	28*	1	41*	1	3	18	12*	2	-2
Cc1cc(C)c2nc(NNC(=O)c3ccc(S(=O)(=O)N4CCc5ccccc5C4)cc3)sc2c1	50*	1	61*	-2	-1	50*	26*	36*	2
NNC(=O)c1cc(-c2cccs2)nc2ccccc12	-6	3	14	-1	-3	x	x	x	x
CC(C)[C@@H](CO)N1Cc2nnn(Cc3ccccc3)c2-c2ccccc2S1(=O)=O	-4	x	3	x	x	x	x	x	x
CCOC1=CC2=C(C(=O)C(Cl)=CC2=O)[C@@H]2CN(S(=O)(=O)c3ccc(C)cc3)[C@@H](c3ccccc3)[C@H]12	31*	0	73*	8	-16	57*	21*	69*	11*
CCN=c1scc(C)n1/N=C/c1ccc(O)c(O)c1O	22*	1	38*	-11	-4	49*	19*	24*	-11
O=C(Nc1nnc(-c2ccc(F)cc2)s1)c1ccco1	0	2	3	-1	-4	x	x	x	x
Oc1ccc(/C=N/N(Cc2ccccc2)c2ccccc2)c(O)c1O	20*	1	38*	-1	-4	45*	25*	30*	7.4*
COc1cccc(/C=C2/C(=O)NN(c3ccc(C)c(C)c3)C2=O)c1	-6	-1	72*	-2	-2	34	9.5*	x	x
Cc1ccc(C2CC2C(=O)NNC(=S)Nc2cccc(Cl)c2)cc1 (stereo not given)	23*	1	52*	0	0	51*	19*	-9	10.0*
CCN(CC)S(=O)(=O)c1cccc(C(=O)N/N=C/c2cccc(O)c2O)c1	23*	1	37*	-4	-5	33	13*	12	4
COc1ccc(S(=O)(=O)N2CCOCC2)cc1NC(=O)COC(=O)c1[nH]c(C)c(C(C)=O)c1C	1	0	9	2	-7	x	x	x	x
CCN=c1scc(C)n1/N=C/c1cc(Br)c(O)c(Br)c1	22*	3	36*	-9	-4	42*	18*	21*	1
COc1ccccc1/C=N/NC(=O)c1cc2c(OC)c(OC)ccc2[nH]1	-1	4	20	-3	-4	x	x	x	x
CCCCNS(=O)(=O)CC1NCc2ccc(C)cc21 (stereo not given)	0	x	6	x	x	x	x	x	x
Nc1ccc(C(=O)N/N=C\c2cc(N=Nc3cccc4ccccc34)ccc2O)cc1	34*	3	39*	0	-5	29	15*	38*	8.2*
O=C(CSc1nc2ccccc2c(=O)n1-c1ccc(Cl)cc1)NNC(=S)Nc1ccccc1	33*	x	49*	x	x	38*	17*	27*	4
Cc1ccc(C(=O)OC(C)C(=O)Nc2ccc(S(N)(=O)=O)cc2)cc1S(=O)(=O)N1CCOCC1 (stereo not given)	-19	0	7	-1	-1	x	x	x	x
C[C@H]1C2CC(OC(=O)Nc3ccc(C#N)cc3)C(C2)[C@H]2CCCCN21 (stereo not given in full)	-3	x	8	x	x	x	x	x	x
COc1ccccc1/C=C/C=N/n1c(-c2cc(-c3ccccc3)n[nH]2)n[nH]c1=S	21*	2	44*	4	0	63*	25*	-26	9.5*
N#CC(C(=S)Nc1ccccc1)c1nc2ccccc2[nH]1 (stereo not given)	28*	4	65*	-1	-3	46*	16*	3	7.4*
SMILES	sPLA2-III inh	MsrA inh	rCAG RNA binder	PG9 Ab binder	bovine MsrA act	rCAG bind conf	DNA CAG counter	sPLA2 confirm	535nm interf	others
CCOc1ccccc1C(=O)Nc1ccc(C(=O)NCC2COc3ccccc3O2)cc1 (stereo not given)	9	x	9	x	x	x	x	x	x
Cc1ccc(NC(=O)OC2CC3CC2[C@H]2CCCCN2[C@H]3C)cc1 (stereo not given in full)	7	x	2	x	x	x	x	x	x
O=[N+]([O-])c1cc(Cl)cc(/C=N/NC(=S)Nc2ccc(S(=O)(=O)N3CCOCC3)cc2)c1O	69*	3	98*	-3	-3	88*	63*	70*	19*
O=[N+]([O-])c1ccccc1C(=Nc1ccccc1)c1c(O)cc(O)cc1O	26*	3	45*	1	-4	12	7.7*	0	3
N#Cc1c(Cl)nsc1NN	20*	3	92*	-9	1	22	4.8*	19	14*
Cc1ccc(C2CC2C(=O)NNC(=S)Nc2cccc(C)c2)cc1 (stereo not given)	19	-1	10	-1	4	x	x	x	x
O=C(CSc1nc2ccccc2s1)NNC(=S)Nc1ccc(Br)cc1	23*	1	53*	0	1	61*	22*	3	0
CCCC1CCC2(CCCN2CCOC(=O)Nc2ccccc2OC)CC1 (stereo not given)	-17	x	x	x	x	x	x	x	x
COC(=O)C1CN(C2CCCC2)CCS(=O)(=O)N1Cc1cn(Cc2ccc(Cl)cc2)nn1 (stereo not given)	-3	x	-1	x	x	x	x	x	x
CCc1ccc(S(=O)(=O)c2nnn3c2nc(NCCNC(C)=O)c2ccccc23)cc1	6	-1	3	0	-9	x	x	x	x
CC(C)=CCc1cc(-c2oc3cc(O)cc(O)c3c(=O)c2O)ccc1O	-4	0	44*	-1	-12	52*	25*	x	x
CCOc1cc(/C=C2/C(=O)NN(c3cccc(Cl)c3)C2=O)ccc1O	-13	2	46*	-6	-3	23	7.5*	x	x
O=C(CCc1nc(-c2ccccc2F)no1)NCCc1ccc(F)cc1	-4	x	-1	x	x	x	x	x	x
